Compounds with a hit are over-represented: about 5.8% of the library has one in this group of screens.
TSHR ag: qHTS Assay for Agonists of the Thyroid Stimulating Hormone Receptor; Potency, µM (series often up to 57.1 µM), inactives show at the top dose activation, actives largely listed as activators; hit rate 0.48% among 73,000; HEK293-CNG-TSHR cells (CNG channel as cAMP sensor), membrane potential dye, cAMP; AID 926, 2007; active means well fitted activation curve with a large enough effect in the main read-out, with a control signal flat, not every such curve was filed as active; inconclusive means small, poorly fitted or top-dose-only effect, or a change in a side signal; inactive means no such curve, though single readings can be large or run the other way; % of control where 0% means no effect;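 further: the control signal comes from parental cells without the receptor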
Target sequence (P16473 whole entry, looked up): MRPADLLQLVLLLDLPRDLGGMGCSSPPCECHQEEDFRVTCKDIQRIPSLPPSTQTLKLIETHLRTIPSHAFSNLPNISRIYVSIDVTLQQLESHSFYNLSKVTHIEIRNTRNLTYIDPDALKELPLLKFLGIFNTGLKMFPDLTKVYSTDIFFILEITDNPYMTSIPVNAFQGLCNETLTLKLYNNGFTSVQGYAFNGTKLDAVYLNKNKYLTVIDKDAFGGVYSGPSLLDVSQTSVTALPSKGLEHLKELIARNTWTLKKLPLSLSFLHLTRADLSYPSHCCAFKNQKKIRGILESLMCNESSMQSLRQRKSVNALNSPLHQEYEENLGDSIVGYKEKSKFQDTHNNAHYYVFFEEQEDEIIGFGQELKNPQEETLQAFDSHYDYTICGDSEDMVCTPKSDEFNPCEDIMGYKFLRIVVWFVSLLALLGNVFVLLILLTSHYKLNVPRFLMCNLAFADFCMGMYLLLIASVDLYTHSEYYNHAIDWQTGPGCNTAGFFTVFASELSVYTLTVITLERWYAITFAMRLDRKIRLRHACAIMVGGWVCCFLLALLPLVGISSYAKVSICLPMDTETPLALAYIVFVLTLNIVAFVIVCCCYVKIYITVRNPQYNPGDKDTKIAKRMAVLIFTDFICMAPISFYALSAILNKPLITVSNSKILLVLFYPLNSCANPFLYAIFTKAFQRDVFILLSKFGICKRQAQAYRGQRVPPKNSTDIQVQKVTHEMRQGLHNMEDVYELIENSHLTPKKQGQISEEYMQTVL
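HEK 293 cells stably expressing TSHR and a cAMP-gated CNG channel; parental CNG-only cells as counterscreen. Cells preloaded 60 min with membrane potential dye plus 100 uM RO 20-1724, then compound 30 min; fluorescence read at 590 nm.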
Bst PK mod: Pyruvate Kinase; purified pyruvate kinase, luminescence ATP production; ribose 5-phosphate activator present at AC10; Potency, µM; hit rate 1.2% among 51,000; AID 361, 2006; in the data active means potency below about 11 µM; inconclusive means mostly about 12 µM to 25 µM;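 the screen sought inhibitors and activators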;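 further: scaled between full activation by ribose 5 phosphate and full inhibition by luteolin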
GBA mod: Glucocerebrosidase | purified enzyme, resorufin glucoside fluorescence (screen aimed at inhibitors), 20 min | Potency, µM | AID 360, 2006 | hit rate 1.1% among 48,000 | Lysosomal acid glucosylceramidase (Homo sapiens), P04062; in the data active means potency below about 15 µM; inconclusive means mostly about 16 µM to 33 µM;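 further: the screen sought inhibitors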
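Normal human glucocerebrosidase (0.2 nM final) was assayed with resorufin β-D-glucopyranoside (30 uM final) in 50mM citric acid/KH2PO4, 10mM sodium taurocholate, 0.01% tween-20, pH 5.9. Compounds were titrated; fluorescence (Ex 548, Em 600) read after 20 min at RT.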
HEK293 cAMP ctrl: qHTS Assay for Agonists of the Thyroid Stimulating Hormone Receptor: Activators of Intracellular cAMP Concentrations in Parental HEK 293. parental HEK293 CNG cAMP sensor, membrane potential fluorescence. Potency, µM (series often up to 57.1 µM), without a hit: at the top dose activation, most hits filed as activators. hit rate 2.5% among 73,000. AID 938, 2007; further: % of control where 0% means no effect; nearly all actives have a fitted effect of over 55% in size
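Parental HEK 293 cells stably expressing a modified CNG channel (no TSHR) report cAMP rise as membrane depolarization. Membrane potential dye with 100 uM RO 20-1724 was loaded for 60 min at room temperature, then compound added for 30 min; fluorescence read at 590 nm.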
FLuc inh: qHTS Assay for Inhibitors of Firefly Luciferase. AID 411, 2009. Potency, µM (highest dose often 57.1 µM), inactives show at the top dose activity change, negative = inhibition, actives largely listed as inhibitors. purified firefly luciferase, luminescence, 8 min. hit rate 2.2% among 72,000; further: on the % scale 0 is the no-effect control and ±100 the full control effect; nearly all actives have a fitted effect of over 40% in size
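Titration-based qHTS; buffer 50 mM imidazole pH 7.2, 50 mM KCl, 7 mM MgCl2, 10 uM ATP, 0.01% Tween 20, 0.05% BSA; luciferase/luciferin detector mix added after compound; 8 min, ambient; luminescence.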
An asterisk follows results filed as active; i = inactive; ? = inconclusive; nt = not tested or not shown; ! = not confirmed by another sample; [ ] = remark or other dose. Unless noted, the call rests on the fitted dose curve; in most records, active means well fitted curve in the direction sought with a large enough effect; inconclusive means small, poorly fitted or top-dose-only effect, or another doubt; inactive means no such curve, though single readings can be large; an effect the other way counts as inactive or inconclusive. Potency means the concentration at half of the fitted maximal effect.

SMILES | TSHR ag | Bst PK mod | GBA mod | HEK293 cAMP ctrl | FLuc inh
Oc1ccccc1-c1cc(-c2ccccc2Cl)[nH]n1 | -3% | ? | >77 | -9% | 13µM*
COCCN1Cc2cccc(C(=O)Nc3ccc(S(=O)(=O)N4CCCCCC4)cc3)c2C1=O | nt | >57 | 15* | 16% | 1%
O=C(CSc1nc2ccccc2nc1SCC(=O)N1CCOCC1)N1CCOCC1 | 11% | nt | nt | 9% | -3%
O=C1CCC=C1[C@@H](O)CCc1ccccc1 | -1%[11.4 µM] | nt | nt | -3%[11.4 µM] | 1%[11.4 µM]
CC(=O)C(Sc1nc(N2CCOCC2)nc(N2CCOCC2)n1)C(=O)Nc1ccccc1 (stereo not given) | 2% | >57 | nt | 11% | 0%
NC(=O)c1ccc(-c2nc(-c3ccc4c(c3)OCO4)c(-c3ccccn3)[nH]2)cc1 | -2% | nt | nt | -13% | 7.9µM*
CC1Cn2c(nnc2-c2ccc(F)cc2)S1 (stereo not given) | ? | nt | nt | 4µM* | 2%
COCCn1c(=O)c(-c2cccs2)nc2cnc(N3CCOCC3)nc21 | -2% | nt | nt | 4% | 1%[11.4 µM]
CC(C)=CCC(C)(C)C1OCCN1C(=O)Nc1ccccc1 (stereo not given) | 10µM* | >57 | nt | 24% | 2%
O=NC1=C(c2c(O)[nH]c3ccccc23)CCCC1 | 6% | nt | nt | 14% | 2%
Cn1cc(-c2nc3cncnc3n(C3CC3)c2=O)c2ccccc21 | 2% | nt | nt | -16% | 0%[11.4 µM]
CC(C)Cn1c(SCC(=O)c2ccc(Cl)s2)nnc1-c1ccco1 | ? | >57 | >77 | 20µM* | -27%
COC(=O)c1ccccc1NC(=O)c1cc(OC)cc(OC)c1 | ? | >57 | nt | 25µM* | -1%
O=C(N[C@@]1(C(=O)O)C[C@@H]1c1ccccc1)c1ccccc1 | 3%[11.4 µM] | nt | nt | 6%[11.4 µM] | 3%[11.4 µM]
Cc1nc(SCC(=O)Nc2ccccc2)c2oc3ccccc3c2n1 | 16µM* | >57 | >77 | 27% | 1%
Cc1ncsc1C(=O)Nc1nc2c(s1)CCCC2 | -8% | i | >77 | -3% | 20µM*
COc1ccc(Cc2nc(-c3ccc(Br)o3)no2)cc1OC | nt | nt | nt | 27% | -6%
O=C(CSc1ncnc2sc3c(c12)CCCC3)c1ccco1 | ? | nt | >77 | ? | 32µM*
Cc1ccc(S(=O)(=O)N2C(=O)CCC2C(=O)Nc2ccc3c(c2)OCCO3)cc1 (stereo not given) | 7% | 2.3* | >77 | 5% | 3%
Cc1cc(N2CCCc3ccccc32)n2ncnc2n1 | 16% | nt | nt | 13% | 1%
O=C1N=C(N2CCOCC2)S/C1=C1\C(=O)N(Cc2ccccc2)c2ccc(Br)cc21 | -42% | >57 | >77 | -25% | -5%
CCOC(=O)CCN(Cc1cccs1)S(=O)(=O)c1ccc(F)cc1 | ? | >57 | >77 | 13µM* | 2%
COCCNC(=O)C(c1cccs1)N(C(=O)Cn1nnc2ccccc21)c1ccccc1 (stereo not given) | -3% | >57 | >77 | -2% | 1%
CC1=C(C(=O)OCC2CCCO2)C(c2ccncc2)C2=C(CC(C)(C)CC2=O)N1 (stereo not given) | ? | >57 | >77 | 4µM* | -4%
Cc1cc2nc(SC(C)C(=O)O)[nH]c2cc1C (stereo not given) | 1% | nt | >77 | 8% | 10µM*
SMILES | TSHR ag | Bst PK mod | GBA mod | HEK293 cAMP ctrl | FLuc inh
COc1ccc(C(=O)N2CCC3(CCCN(C(=O)NC(C)C)C3)CC2)cc1 | 15% | nt | nt | -1% | 0%[11.4 µM]
O=C(O)CCCC(=O)OCCCCc1cccs1 | 2% | nt | nt | 5% | 0%
N#CCCn1c(=O)c(-c2ccccc2)nc2cnc(Nc3ccccc3)nc21 | ? | nt | nt | 10µM* | 1%[11.4 µM]
c1ccc(CCNc2ncnc3c2cnn3-c2ccccc2)cc1 | ? | >57 | >77 | ? | 1%
Cc1cc(=O)n2[nH]c(-c3ccccc3Cl)cc2n1 | 6% | nt | >77 | -7% | 16µM*
CCS(=O)(=O)Nc1ccc(-c2nnc(SCC(=O)c3cccc(OC)c3)o2)cc1 | ? | >57 | 11* | ? | 2%
COC(=O)c1ccc(C(NC(=O)OCc2ccccc2)/C(=C/[C@@H](C)C(=O)NCc2ccccc2)c2cccnc2)cc1 (stereo not given in full) | nt | nt | nt | 6% | nt
CC[C@]1(O)C[C@H]2CN(CCc3c([nH]c4ccccc34)[C@](C(=O)OC)(c3cc4c(cc3OC)N(C=O)[C@H]3[C@@](O)(C(=O)OC)[C@H](OC(C)=O)[C@@]5(CC)C=CCN6CC[C@]43[C@H]65)C2)C1 | 8% | nt | nt | 15% | 0%
O=C(OCc1c(Cl)cccc1Cl)c1cccnc1 | 19% | 9.2* | >77 | 10% | 1%
CC[C@@H](c1ccccc1)n1c(=O)n2n(c1=O)[C@H]1[C@H](O)[C@H]3O[C@@H]3/C(=N/OCc3ccccc3)[C@@H]1CC2 | 2%[11.4 µM] | nt | nt | -3%[11.4 µM] | -2%[11.4 µM]
Cc1ccc(-n2nnc3c(=O)n(Cc4cc(C)ccc4C)cnc32)cc1 | ? | >57 | >77 | 20µM* | -1%
NC1=NC2(CCC(c3ccccc3)CC2)n2c(nc3ccccc32)N1 (stereo not given) | 1%[11.4 µM] | >57 | 15* | 19% | 1%
O=S(=O)(O)c1ccc(NN(c2c(O)ccc3ccccc23)S(=O)(=O)O)cc1 | -6%[11.4 µM] | nt | nt | -5%[11.4 µM] | -3%[11.4 µM]
COc1ccc2[nH]c(=O)c(C(c3nnnn3CC3CCCO3)N3CCc4ccccc4C3)cc2c1 (stereo not given) | 8% | >57 | 14* | 4% | -1%
Cc1ccc(O)c(-c2cc(-c3ccccc3C)[nH]n2)c1 | 1% | nt | ? | 5% | -3%
COc1ccc(-c2cc(C(=O)N/N=C/c3ccc(OC)c(OC)c3)[nH]n2)cc1 | -1% | nt | nt | -2% | nt
c1ccc2c(c1)CCN(c1nc3cc4c(cc3s1)OCO4)C2 | -27% | 2.8* | >77 | -14% | 4µM*
CCc1cccc(NC(=O)c2ccc(NS(=O)(=O)c3c(C)noc3C)cc2)c1 | -11% | >57 | ? | -14% | -1%
COC(=O)[C@@]1(Cc2ccccc2)[C@H]2c3cc(C(=O)N(C)C)n(C[C@H](O)CO)c3C[C@H]2CN1C(=O)c1ccccc1 | 7% | nt | nt | 21% | nt
CCOc1cc(CN2CCSCC2)ccc1O | ? | nt | nt | 0.032µM* | 1%
CCOC(=O)c1ccc2nc(NC(=O)C(C)C)sc2c1 | 4% | nt | nt | 34% | 2%
O=C(O)CCCCCNc1nc(=S)[nH]c2ccccc12 | -4% | >57 | 7.7* | 17% | 0%
CC(C)=CC(=O)Nc1ccc2c(c1)OCO2 | -5% | i | >77 | 2% | 25µM*
c1cn(-c2cc(-c3ccc4c(c3)OCO4)ncn2)cn1 | 11% | nt | nt | 9% | -1%[2.29 µM]
O=C(CCNc1ccccc1)c1ccc2c(c1)OCO2 | ? | nt | >77 | ? | 16µM*
SMILES | TSHR ag | Bst PK mod | GBA mod | HEK293 cAMP ctrl | FLuc inh
COC(=O)C/C=C\[C@H](C)[C@@H](OC)c1ccccc1Br | -5%[11.4 µM] | nt | nt | -2%[11.4 µM] | 1%[11.4 µM]
Fc1ccc(-c2cc3nc4c(c(N5CCOCC5)n3n2)CCCC4)cc1 | ? | i | >77 | ? | -8%
COC(=O)c1ccc(NC(=O)c2sc3nc(-c4ccccc4)cn3c2C)cc1 | ? | >57 | ? | 32µM* | 0%
O=C(O)/C=C\C=C/c1ccc2c(c1)OCO2 | 1%[11.4 µM] | nt | nt | 10%[11.4 µM] | 2%[11.4 µM]
CC(=O)NCCNc1nc(-c2ccc3c(c2)OCO3)nc2ccccc12 | -3% | nt | nt | 6% | -1%[2.29 µM]
COc1ccccc1-c1noc(-c2ccccc2C(=O)Nc2ccccc2)n1 | ? | >57 | >77 | 25µM* | -18%

Compound activity deposited in PubChem BioAssay by National Center for Advancing Translational Sciences (NCATS).
